The record followed here is PubChem BioAssay (NCI).

The nature of assay [1]: NCI Yeast Anticancer Drug Screen. Data for the rad50 strain (AID 155).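 Also: 0% = growth of vehicle-only cultures of the same strain.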 Conditions: S. cerevisiae rad50 strain growth inhibition, hits give high values. In outline: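 A DNA repair-deficient yeast mutant serves as the test organism; compound-induced growth inhibition is calculated against vehicle-treated cells.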
The nature of assay [2]: NCI Yeast Anticancer Drug Screen. Data for the mec2-1 strain (AID 157). Conditions: S. cerevisiae mec2-1 strain, hits give high values. In outline: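 Yeast mec2-1 mutant treated with compound. Readout: growth inhibition vs vehicle controls.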
Assay [3] in a line: NCI Yeast Anticancer Drug Screen. Data for the sgs1 mgt1 strain (AID 161).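 Also: 0% = growth of cultures given vehicle only.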 Particulars: S. cerevisiae sgs1 mgt1 strain, hits give high values. In short, it runs like this:
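Test agents were incubated with a DNA-repair-mutant yeast strain. Growth was then read and compared against vehicle-treated controls.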

A short description of assay [4]: NCI Yeast Anticancer Drug Screen. Data for the cln2 rad14 strain (AID 165).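 Also: 0% = growth equal to vehicle treated cultures.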 Conditions: S. cerevisiae cln2 rad14 strain, hits give high values. In outline: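 cln2 rad14 yeast strain; compound exposure; growth inhibition read vs vehicle controls.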
The nature of assay [5]: NCI Yeast Anticancer Drug Screen. Data for the bub3 strain (AID 167). Particulars: S. cerevisiae bub3 mutant strain, hits give high values. In short, it runs like this: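 Inhibition values come from growth of compound-treated mutant yeast normalised to vehicle-treated controls.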
Assay [6] in a line: NCI Yeast Anticancer Drug Screen. Data for the mlh1 rad18 strain (AID 175). Particulars: S. cerevisiae mlh1 rad18 strain growth inhibition, hits give high values. In outline: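 Yeast w/ defined DNA-repair lesions; compound exposure; growth vs vehicle controls → % inhibition.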
Setting [7] is: at 5.0 µM (retest, dose inferred, filed as 0.5).
Setting [8] is: at 50.0 µM (retest, dose inferred, filed as 5.0).

The structures appear in SMILES notation. This is part of a sample that, as a whole, favours compounds with a hit. Of some 79,000 tested, about 15% had one in any assay. Unmarked numbers belong to inactive results. Activity calls are given as the source filed them. Rule as the data show it: active = growth inhibition above about 70%; inactive = the rest.

Turning to `CC1CCN(SSc2nc3ccccc3s2)CC1`, the growth inhibition is 31% in assay [1] (setting [7]); 91% (active) in assay [1] (setting [8]); 28.4% in assay [1] (at 50.0 µM); 36% in assay [2] (setting [7]); 94% (active) in assay [2] (setting [8]); 80.5% (active) in assay [2] (at 50.0 µM). Also, the growth inhibition in assay [3] (setting [7]) is 51%; in assay [3] (setting [8]) it was 96% (active); in assay [3] (at 50.0 µM), 77.4% (active); in assay [4] (setting [7]), 44%; in assay [4] (setting [8]), 70% (active); in assay [4] (at 50.0 µM), 21.4%. Further, the growth inhibition is 61% in assay [5] (setting [7]); 97% (active) in assay [5] (setting [8]); 82% (active) in assay [5] (at 50.0 µM); 30% in assay [6] (setting [7]); 73% (active) in assay [6] (setting [8]); 79% (active) in assay [6] (at 50.0 µM).

With `C=CC1(C)CCC2C(=CCC3C(C)(C(=O)O)CCCC23C)C1` (stereo not drawn) (tested in a mixture with another compound), the growth inhibition in assay [1] (setting [7]) was -5%; in assay [1] (setting [8]), 61%; in assay [1] (at 50.0 µM) it was 65.1%; in assay [2] (setting [7]), 0%; in assay [2] (setting [8]), 87% (active); in assay [2] (at 50.0 µM), 74.2% (active). For the same compound, the growth inhibition in assay [3] (setting [7]) is -5%; in assay [3] (setting [8]) it was 59%; in assay [3] (at 50.0 µM), 32.4%; in assay [4] (setting [7]), -28%; in assay [4] (setting [8]), 66%; in assay [4] (at 50.0 µM), 76.8% (active). In addition, the growth inhibition in assay [5] (setting [7]) was -17%; in assay [5] (setting [8]), 66%; in assay [5] (at 50.0 µM), 64.2%; in assay [6] (setting [7]) it was 6%; in assay [6] (setting [8]), 84% (active); in assay [6] (at 50.0 µM), 72% (active).

In the case of `C/C(=N\NC(N)=S)c1ccc(Oc2ccccc2)cc1`, the growth inhibition in assay [1] (setting [7]) was 50%; in assay [1] (setting [8]), 77% (active); in assay [1] (at 50.0 µM) it was 98.9% (active); in assay [2] (setting [7]), 43%; in assay [2] (setting [8]), 75% (active); in assay [2] (at 50.0 µM), 98.5% (active). The growth inhibition in assay [3] (setting [7]) was 65%; in assay [3] (setting [8]) it was 93% (active); in assay [3] (at 50.0 µM), 99% (active); in assay [4] (setting [7]), 27%; in assay [4] (setting [8]), 70% (active); in assay [4] (at 50.0 µM), 98.5% (active). The growth inhibition was 35% in assay [5] (setting [7]); 70% (active) in assay [5] (setting [8]); 98.8% (active) in assay [5] (at 50.0 µM); 63% in assay [6] (setting [7]); 89% (active) in assay [6] (setting [8]); 97.8% (active) in assay [6] (at 50.0 µM).

Take `COC(=O)C12OCC34C(CC5C(C)C6=CC(=O)OC6=CC5(C)C3C(O)C1O)OC(=O)C(OC(C)=O)C24` (stereo not drawn): the growth inhibition in assay [1] (setting [7]) was 69%; in assay [1] (setting [8]), 99% (active); in assay [1] (at 50.0 µM), 91.6% (active); in assay [2] (setting [7]), 66%; in assay [2] (setting [8]) it was 99% (active); in assay [2] (at 50.0 µM) it was 93.4% (active). Also, the growth inhibition in assay [3] (setting [7]) is 63%; in assay [3] (setting [8]), 99% (active); in assay [3] (at 50.0 µM) it was 92.2% (active); in assay [4] (setting [7]), 64%; in assay [4] (setting [8]), 99% (active); in assay [4] (at 50.0 µM), 91.7% (active). Moreover, the growth inhibition in assay [5] (setting [7]) was 68%; in assay [5] (setting [8]) it was 99% (active); in assay [5] (at 50.0 µM), 92.5% (active); in assay [6] (setting [7]), 79% (active); in assay [6] (setting [8]), 99% (active); in assay [6] (at 50.0 µM), -22%.

`COc1ccc(C(=O)Nc2ccc(Cl)cc2)cc1`: the growth inhibition in assay [1] (setting [7]) is -21%; in assay [1] (setting [8]), -17%; in assay [1] (at 50.0 µM) it was 3.75%; in assay [2] (setting [7]) it was -26%; in assay [2] (setting [8]), -12%; in assay [2] (at 50.0 µM), 1.85%. The growth inhibition in assay [3] (setting [7]) is 0%; in assay [3] (setting [8]), 0%; in assay [3] (at 50.0 µM) it was 5.85%; in assay [4] (setting [7]), -7%; in assay [4] (setting [8]) it was 5%; in assay [4] (at 50.0 µM), 44.2%. Also, the growth inhibition in assay [5] (setting [7]) is -14%; in assay [5] (setting [8]), -6%; in assay [5] (at 50.0 µM), -8.95%; in assay [6] (setting [7]), -8%; in assay [6] (setting [8]), -11%; in assay [6] (at 50.0 µM) it was -23.3%.

With `Cc1ccc(Cc2n[nH]c(=O)n2N2C(=O)c3ccccc3C2=O)cc1`, the growth inhibition was 18% in assay [1] (setting [7]); 16% in assay [1] (setting [8]); -24.8% in assay [1] (at 50.0 µM); 9% in assay [2] (setting [7]); 14% in assay [2] (setting [8]); -37.2% in assay [2] (at 50.0 µM). Further, the growth inhibition was 9% in assay [3] (setting [7]); 9% in assay [3] (setting [8]); -33.4% in assay [3] (at 50.0 µM); 9% in assay [4] (setting [7]); 17% in assay [4] (setting [8]); -5.1% in assay [4] (at 50.0 µM). The growth inhibition in assay [5] (setting [7]) is 18%; in assay [5] (setting [8]), 13%; in assay [5] (at 50.0 µM) it was -25.1%; in assay [6] (setting [7]) it was 13%; in assay [6] (setting [8]), 12%; in assay [6] (at 50.0 µM), -38.2%.
